In all, about 81,000 sequences were measured (“one-hybrid fitness for binding NBS DNA”: median about -0.1, highest 2% from about 0.36 on). The list comes from a sample in which the highest values are over-represented; it also holds similar and randomly drawn sequences.
B1: Caulobacter ParB omega fusion; a variant is named by its letters at X, in order, B8GW30 (parent)
chain: MESVVVGEPGMSEGRRGLGRGLSALLGEVDAAPAQAPGEQLGGSREAPIEILQRNPDQPRRTFREEDLEDLSNSIREKGVLQPILVRPSPDTAGEYQIVAGERAWRAAQRAGLKTVPIMVRELDDLAVLEIGIIENVQRADLNVLEEALSYKVLMEKFERTQENIAQTIGKSXSHVANXMRLLXLPDEVQSYLVSGELTAXHARAIAAAADPVALAKQIIEGGLSVRETEALARKAPNLSAGKSKGGRPPRVKDTDTQALESDLSSVLGLDVSIDHRGSTGTLTITYATLEQLDDLCNRLTRGI

Variants of: B1
Test: one-hybrid fitness for binding NBS DNA (the Noc-binding site; scaled: cognate 1, non-cognate 0); higher = stronger binding
Details: with NBS DNA site
Outline: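 Fitness is the rescaled log change in variant-to-wild-type read ratio, measured by Illumina sequencing of plasmids before and after bacterial one-hybrid selection. The scale puts cognate at 1 and non-cognate at 0. Selection of Caulobacter ParB libraries, four specificity codons randomised, took place in E. coli USO with a HIS3 reporter, site 19 bp from the promoter, over 48 hours at 37°C on M9-minus-histidine with 0.1 mM IPTG and 5 mM 3-AT.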

Variant	one-hybrid fitness for binding NBS DNA
QMVE	≤ 0.2
VKVA	≤ 0.2
CPHR	≤ 0.2
FHQR	≤ 0.2
QCAV	≤ 0.2
DFQV	≤ 0.2
QCQV	≤ 0.2
SFRV	≤ 0.2
QRFV	0.275
QRCV	0.406
SFQV	0.447
QPCV	≤ 0.2
QRAV	0.424
QCCV	≤ 0.2
QPQV	≤ 0.2
QRQV	0.397
SHME	≤ 0.2
HLRR	≤ 0.2
GKSS	≤ 0.2
QVST	0.318
ALAR	≤ 0.2
NTES	≤ 0.2
QTRV	0.576
QSGV	≤ 0.2

Variant	one-hybrid fitness for binding NBS DNA
QKYV	≤ 0.2
QTDV	≤ 0.2
QKRV	0.41
QPRV	≤ 0.2
QRGV	0.452
QCGV	0.221
QKDV	≤ 0.2
QCRV	0.525
QTYV	≤ 0.2
QCYV	≤ 0.2
LALN	≤ 0.2
NRHK	≤ 0.2
IQAC	≤ 0.2
EASL	≤ 0.2
KDSS	≤ 0.2
WRLM	≤ 0.2
VHFW	≤ 0.2
QCHV	0.214
QREV	≤ 0.2
QHQV	≤ 0.2
QHRV	0.378
QRNV	0.453
QCNV	≤ 0.2
QPHV	≤ 0.2

Variant	one-hybrid fitness for binding NBS DNA
QRRV	0.574
QRDV	≤ 0.2
QRYV	0.348
QRHV	0.439
QHYV	≤ 0.2
KSRF	≤ 0.2
EDAY	≤ 0.2
VSIE	≤ 0.2
RVLI	≤ 0.2
FHTT	≤ 0.2
NSFQ	≤ 0.2
LEVT	≤ 0.2
QASD	≤ 0.2
QLSH	≤ 0.2
QASN	≤ 0.2
QGST	≤ 0.2
QHST	0.446
QLST	0.413
QHSQ	≤ 0.2
QLSS	0.317
QAST	0.395
QSST	0.424
QHSC	≤ 0.2
QSSN	≤ 0.2

Variant	one-hybrid fitness for binding NBS DNA
TKRI	≤ 0.2
FEYS	≤ 0.2
SKTD	≤ 0.2
HPSA	≤ 0.2
RYAA	≤ 0.2
WFRC	≤ 0.2
AMMM	≤ 0.2
SFTI	≤ 0.2
QIST	0.311
QPST	≤ 0.2
QCST	0.553
KDHS	≤ 0.2
DTKT	≤ 0.2
QTKT	0.883
NTKT	≤ 0.2
QTVT	0.517
IWTS	≤ 0.2
SWRY	≤ 0.2
VSWL	≤ 0.2
RSWC	≤ 0.2
RKYC	≤ 0.2
RRYC	0.313
RRDC	0.318
RCWC	≤ 0.2

Variant	one-hybrid fitness for binding NBS DNA
MVEC	0.453
RRRC	0.39
RKDC	≤ 0.2
MVES	≤ 0.2
MVER	0.34
RRWC	0.393
RKRC	0.4
RQIE	≤ 0.2
ITGG	≤ 0.2
VFDW	≤ 0.2
QNAP	≤ 0.2
SDVV	≤ 0.2
ANIL	≤ 0.2
GEAG	≤ 0.2
AWVG	≤ 0.2
LYSD	≤ 0.2
VKHG	≤ 0.2
FRVT	≤ 0.2
LRPY	≤ 0.2
RCRC	0.391
RPRC	≤ 0.2
RSRC	0.355
AGSH	≤ 0.2
ISGM	≤ 0.2

Variant	one-hybrid fitness for binding NBS DNA
RNNS	0.388
RNRR	0.504
RNKH	0.237
RNKR	0.535
RNIR	≤ 0.2
RNVS	≤ 0.2
RNDS	≤ 0.2
RNKN	≤ 0.2
RNVR	≤ 0.2
RNNP	≤ 0.2
RNYR	≤ 0.2
RNKS	0.489
GHAT	≤ 0.2
RHRC	0.295
IAAT	≤ 0.2
AKCT	≤ 0.2
RNDR	≤ 0.2
RNNR	0.381
RNND	≤ 0.2
TPFG	≤ 0.2
MWSR	≤ 0.2
HRYM	≤ 0.2
RRLC	0.301
RCVC	≤ 0.2

Variant	one-hybrid fitness for binding NBS DNA
RRKC	0.375
RRVC	0.414
RPVC	≤ 0.2
RRHC	0.363
PACV	≤ 0.2
QHSI	≤ 0.2
QQFF	≤ 0.2
QQYF	≤ 0.2
QQQH	≤ 0.2
QQRF	0.387
QQRD	0.286
QQQN	≤ 0.2
KQRS	0.224
QQRS	0.714
QQRP	0.312
QQRH	0.645
QQRL	0.329
QQQS	0.428
DWKY	≤ 0.2
RGQM	≤ 0.2
NLNF	≤ 0.2
VHRM	≤ 0.2
GFMT	≤ 0.2
YDNR	≤ 0.2

Variant	one-hybrid fitness for binding NBS DNA
NHAS	≤ 0.2
GPQT	≤ 0.2
EHTR	≤ 0.2
QQWF	≤ 0.2
QQWG	≤ 0.2
QQYN	≤ 0.2
QQHN	≤ 0.2
QQHD	≤ 0.2
QQSS	0.436
QQSN	≤ 0.2
QQRN	0.466
QQSH	0.208
QQHS	0.476
QQWS	0.397
QQDN	≤ 0.2
AVSG	≤ 0.2
DTKE	≤ 0.2
VVTF	≤ 0.2
TFLI	≤ 0.2
TFAN	≤ 0.2
CKWT	≤ 0.2
QQYS	0.406
QQGP	≤ 0.2
QQGS	0.443

Variant	one-hybrid fitness for binding NBS DNA
QQNM	0.206
QQGN	≤ 0.2
QQLP	≤ 0.2
QQLS	0.373
QQNS	0.515
QQLH	0.22
QQDS	0.282
DMCG	≤ 0.2
LNDN	≤ 0.2
HIRY	≤ 0.2
MHFS	≤ 0.2
ATTP	≤ 0.2
ESGF	≤ 0.2
LAAR	≤ 0.2
SNHH	≤ 0.2
VFVQ	≤ 0.2
PNVF	≤ 0.2
NEKR	≤ 0.2
QQFS	0.284
QQAS	0.435
QQAM	≤ 0.2
VHVQ	≤ 0.2
TYPP	≤ 0.2
SRMD	≤ 0.2

Variant	one-hybrid fitness for binding NBS DNA
YAHL	≤ 0.2
QRVT	0.69
QRKT	0.848
DRKT	≤ 0.2
NRKT	0.213
SAIP	≤ 0.2
QINI	≤ 0.2
TCKR	0.262
TTYR	≤ 0.2
TTDR	≤ 0.2
TTRR	0.378
TTKR	0.372
TTVR	≤ 0.2
LKIL	≤ 0.2
PMKT	≤ 0.2
LRKL	≤ 0.2
DLDT	≤ 0.2
NAVF	≤ 0.2
TRTI	≤ 0.2
AVGC	≤ 0.2
RRKW	0.351
RRKT	0.814
RCVT	0.319
RGKT	0.24

Variant	one-hybrid fitness for binding NBS DNA
RRVT	0.755
GGMT	≤ 0.2
TPSP	≤ 0.2
YMFT	≤ 0.2
DRKR	0.238
KRKR	0.849
KCVR	≤ 0.2
KRVR	0.456
DRVR	≤ 0.2
KLKR	0.319
IHAG	≤ 0.2
CWRR	≤ 0.2
HRDS	≤ 0.2
RKDP	≤ 0.2
RKDD	≤ 0.2
RKNN	≤ 0.2
RKDS	0.412
RKND	≤ 0.2
RKNS	0.606
FIER	≤ 0.2
PSMI	≤ 0.2
EAPS	≤ 0.2
EAPR	0.408
ECPR	≤ 0.2

Variant	one-hybrid fitness for binding NBS DNA
EAPF	0.532
EAIR	≤ 0.2
EAPH	≤ 0.2
HVLW	≤ 0.2
ITMG	≤ 0.2
VHNR	≤ 0.2
LWVP	≤ 0.2
VKGG	≤ 0.2
EIGT	≤ 0.2
RTRT	0.704
RTST	0.565
RTET	0.234
RTQT	0.537
RTSH	0.207
RTYT	0.494
RTWT	0.356
RTQC	≤ 0.2
RTPT	0.201
RTIT	0.352
RTQM	≤ 0.2
RTSP	≤ 0.2
GGKA	≤ 0.2
AFLS	≤ 0.2
RKPM	≤ 0.2

Variant	one-hybrid fitness for binding NBS DNA
QSHF	≤ 0.2
CTPF	≤ 0.2
PLPM	≤ 0.2
KIKM	≤ 0.2
HHNR	≤ 0.2
NSTM	≤ 0.2
RTGG	≤ 0.2
RTGT	0.575
RTGC	≤ 0.2
YFNT	≤ 0.2
RRRK	0.41
RRSK	0.378
RRDK	≤ 0.2
RSSK	≤ 0.2
RCSK	≤ 0.2
RRYK	0.202
MRQS	≤ 0.2
MFRF	≤ 0.2

Source: a collection of fitness landscapes (doi:10.1016/j.celrep.2020.107928)
